Data as given in PubChem BioAssay (EPA / NIEHS).
Inconclusive results are not listed. Calls of active or inactive are those of the source. Rule for the calls, unless noted: active = hit-call score of the fitted dose curve at least 0.9, where 1 is the maximum; inconclusive = response in the unintended direction; inactive = score below 0.9.

Key:
[1] = IUF_NPC2a_radial_glia_migration_120hr: Leibniz Research Institute for Environmental Medicine (IUF) 120-hour Neural Progenitor Cell Migration Assay for Radial Glia Migration (NPC2a) (AID 2284298; active = hit-call score of the fitted dose curve at least 0.9, where 1 is the maximum; inactive = score below 0.9)
Method in brief: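 Hoechst-stained nuclei imaged at 120 h; algorithm maps sphere core by densest nuclei, sets migration edge at density threshold, gives radial glia migration distance (um) per well vs DMSO. hNPC spheres (0.3 mm), PDL/laminin, DMEM/F12 3:1 + 1% N2.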

[2] = IUF_NPC2-5_cytotoxicity_72hr: Cytotoxicity Assessment at 72 hours in the Leibniz Research Institute for Environmental Medicine (IUF) Neural Progenitor Cell Migration and Differentiation Assay for Cytotoxicity (NPC2-5) (AID 2284306);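 note: LDH release into supernatant measured by resorufin fluorescence marking membrane damage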
Method in brief: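 Membrane-integrity cytotoxicity at 72 h, read as LDH-driven resorufin fluorescence in supernatant. hNPC spheres from fetal cortex differentiate on coated plates in N2 medium, 37C, 5% CO2; seven serial compound concentrations plus solvent control (DMSO ≤0.1%).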

[3] = IUF_NPC5_oligodendrocyte_differentiation_120hr: Leibniz Research Institute for Environmental Medicine (IUF) 120-hour Oligodendrocyte Differentiation Assay (NPC5) (AID 2284304);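 note: primary human fetal neural progenitor spheres plated to migrate and differentiate; share of O4-positive cells among Hoechst nuclei found by CNN image analysis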
Method in brief: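 hNPC spheres, fetal cortex GW 16-19; PDL/laminin, DMEM:F12 3:1 + 1% N2, 37C/5% CO2; 7 concentrations + solvent control, 5 d exposure, half-change day 3. Readout: %O4+ of Hoechst+ nuclei in migration area, CNN classification; DMSO baseline.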

[4] = VALA_TUBHUV_Agonist_CellCount: Viability Assessment in the VALA Sciences human Umbilical Vein Endothelial Tubule Formation (TUBHUV) Agonism Assay (AID 2284309)
Method in brief: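 Viability endpoint by fluorescent imaging of fixed nuclear/CD31-stained HUVEC–HDF co-cultures. Readout is cell count, fitted upward against 0.1% DMSO. Compound exposure was 72 h in 10 ng/ml VEGF, after 3-day co-culture priming.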

[5] = VALA_MIGHUV2_CellCount: Viability Assessment in the VALA Sciences human Umbilical Vein Endothelial Cell Migration (MIGHUV) Assay, Area of Scratch Wound after Recovery (AID 2284314)
Method in brief: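 Viability read-out: Hoechst-stained nuclei counted by fluorescence imaging after a 24 h recovery period in fixed, scratched HUVEC plates. Compound was dosed within 30 min of scratching at six concentrations (triplicate); DMSO at 0.1 % served as baseline.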

[6] = VALA_TUBIPS_Antagonist_TubuleLength: VALA Sciences human iPS-derived Endothelial Tubule Formation (TUBIPS) Antagonist Assay (AID 2284313)
Method in brief: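 Tubule length was quantified by high-content imaging of CD31- and nuclear-stained cells, with 0.1% DMSO as neutral and 100 uM suramin as inhibition control. Compounds were applied for 3 days, in 10 ng/ml VEGF, to cultures pre-grown 3 days.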

[7] = VALA_MIGHUV2_Bcatenin: VALA Sciences human Umbilical Vein Endothelial Cell Migration (MIGHUV) Assay, Nuclear Translocation of beta-Catenin after Recovery (AID 2284315)
Method in brief: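 Nuclear beta-catenin imaged by immunofluorescence with Hoechst counterstain in fixed HUVEC, 24 h after scratch wounding and chemical addition. Six-point concentration-response in triplicate; activity scored as signal increase over 0.1% DMSO vehicle.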

For `Nc1ccn([C@@H]2O[C@H](CO)[C@@H](O)[C@@H]2O)c(=O)n1`, the outcome [1] was “inactive” and the AC50 [2] was 0.237 µM (active).
For `Cn1cc[nH]c1=S`, the outcome [1] was “inactive”, the outcome [3] was “inactive” and the outcome [2] was “inactive”. The outcome [4] was “inactive” and the outcome [5] was “inactive”.
In the case of `CCCC(CCC)C(=O)O`, the AC50 [3] is reported as 999 µM (active) and the outcome [6] is reported as “inactive”.
In the case of `OCCNCCO`, the outcome [4] is reported as “inactive”.
With `CCCCCCCCCC` the outcome [5] was “inactive” and the outcome [7] was “inactive”.
